Assay results published in PubChem BioAssay (NCATS).
Records with an inconclusive call do not appear. Unmarked numbers belong to inactive results. The source made the active and inactive calls. Calls come from the whole dose curve; as a rule, active = well fitted inhibition curve with a large enough effect; inconclusive = small, poorly fitted or top-dose-only effect; inactive = flat fitted curve, though single readings scatter.

How the values were obtained:
CRL-7250 = normal cell line; assay: Cytotoxic Profiling of Annotated Libraries Using Quantitative High-Throughput Screening (AID 1296008); conditions: Five cell lines viability, CellTiter-Glo ATP luminescence, 48-72 h; max response: hits give low values; note: potency is the fitted concentration of half-maximal effect; for max response: % is set by controls: 0 for no effect and ±100 for the full control effect
Summary of the method: (§1)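 Cytotoxicity was measured as CellTiter-Glo ATP luminescence, read after 10 min at room temperature. Compound treatment of the cells lasted 48 or 72 hr at 37 degrees Celsius in a qHTS format.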

HEK293 = assay: as above; conditions: Five cell lines viability, CellTiter-Glo ATP luminescence, 48-72 h; max response: hits give low values
Summary of the method: as §1

HaCat = assay: as above; conditions: Five cell lines viability, CellTiter-Glo ATP luminescence, 48-72 h; max response: hits give low values
Summary of the method: as §1

KB-3-1 = assay: as above; conditions: Five cell lines viability, CellTiter-Glo ATP luminescence, 48-72 h; max response: hits give low values
Summary of the method: as §1

NIH3T3 = assay: as above; conditions: Five cell lines viability, CellTiter-Glo ATP luminescence, 48-72 h; max response: hits give low values
Summary of the method: as §1

HEK293T = assay: qHTS assay to identify novel small-molecules to repurpose for Merkel cell carcinoma treatment (AID 1296009); conditions: MCC and control cell lines, CellTiter-Glo viability, 72 h; series mostly up to 44.8 µM
Summary of the method: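 After compound transfer in DMSO, plates were kept 72 hr at 37 degree celsius. Luminescent ATP signal from CellTiter-Glo served as viability measure, normalized against DMSO and no-cell controls.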
Note: nearly all actives have a fitted effect of over 60% in size.

With `CC(=O)NC(C(=O)OC1CCC(C)(C)C2CC=C3C(=O)OCC3(O)C12C)C(C)C` (configuration not stated) the max response (CRL-7250) was 3.06%, the outcome (HEK293) was “inactive” and the max response (HaCat) was -11.8%. For the same compound, the outcome (KB-3-1) was “inactive”, the max response (NIH3T3) was -6.26% and the Potency (HEK293T) was “inactive”.
`C[C@@H]1O[C@@H](O[C@H]2[C@H](O[C@H]3[C@H](O[C@H]4CC[C@@]5(C=O)C(CC[C@]6(C)C5CC=C5C7CC(C)(C)C[C@@H](O)[C@]7(C)CC[C@]56C)C4(C)C)O[C@H](C(=O)O)[C@@H](O)[C@@H]3O)OC[C@@H](O)[C@@H]2O)[C@H](O)[C@H](O)[C@H]1O` (some centres not stated) was tested, and the outcome (CRL-7250) was “inactive”, the outcome (HEK293) was “inactive” and the max response (HaCat) was -16.7%. For the same compound, the max response (KB-3-1) was 7.57%, the outcome (NIH3T3) was “inactive” and the outcome (HEK293T) was “inactive [at 9.27 µM]”.
With `CC1(CO)CC[C@]2(C(=O)O[C@@H]3O[C@H](CO)[C@@H](O)[C@H](O)[C@H]3O)CC[C@]3(C)C(=CCC4[C@@]5(C)CC[C@H](O[C@@H]6O[C@H](C(=O)O)[C@@H](O)[C@H](O)[C@H]6O)C(C)(C)C5CC[C@]43C)C2C1` (some centres not stated) the max response (CRL-7250) was -1.41%, the outcome (HEK293) was “inactive” and the max response (HaCat) was 1.75%. The outcome (KB-3-1) was “inactive”, the outcome (NIH3T3) was “inactive” and the outcome (HEK293T) was “inactive [at 9.27 µM]”.
`COC1=CC(=O)O[C@@H](CCc2ccccc2)[C@@H]1O` was tested, and the max response (CRL-7250) was -14.6%, the outcome (HEK293) was “inactive” and the max response (HaCat) was -13%. For the same compound, the max response (KB-3-1) was 5.84%, the max response (NIH3T3) was 3.13% and the Potency (HEK293T) was “inactive”.
`O=C(OCC12OC1C=CC(OC(=O)c1ccccc1)C2O)c1ccccc1` (configuration not stated) was tested, and the max response (CRL-7250) was 4.27%, the outcome (HEK293) was “inactive” and the max response (HaCat) was 0.27%. For the same compound, the max response (KB-3-1) was 9.03%, the max response (NIH3T3) was -13.1% and the Potency (HEK293T) was “inactive”.
For `COc1cccc2c1CCC[C@H]2CN(C)CCc1ccc2ccoc2c1`, the outcome (CRL-7250) was “inactive”, the outcome (HEK293) was “inactive” and the max response (HaCat) was 3.47%. For the same compound, the max response (KB-3-1) was 4.61%, the max response (NIH3T3) was -8.39% and the Potency (HEK293T) was “inactive”.
With `Cc1c(CN(C)C(=O)/C=C/c2cnc3c(c2)CCC(=O)N3)oc2ccccc12` the outcome (CRL-7250) was “inactive”, the outcome (HEK293) was “inactive” and the max response (HaCat) was 1.29%. The max response (KB-3-1) was 9.61%, the max response (NIH3T3) was -2.06% and the Potency (HEK293T) was “inactive”.
For `C=C(C)C1CC2(CO)C(=CC1=O)CCC(O)C2C` (configuration not stated), the max response (CRL-7250) was 3.39%, the outcome (HEK293) was “inactive” and the max response (HaCat) was -2.77%. The max response (KB-3-1) was 4.67%, the outcome (NIH3T3) was “inactive” and the Potency (HEK293T) was “inactive”.
For `C=CC1(C)CC(OC(=O)C(=C)C(O)COC(C)=O)C(C(=C)C(=O)OC)C(O)C1C(=C)CO` (configuration not stated), the outcome (CRL-7250) was “inactive”, the outcome (HEK293) was “inactive” and the max response (HaCat) was -1.47%. The max response (KB-3-1) was 1.8%, the max response (NIH3T3) was 0.638% and the Potency (HEK293T) was “inactive”.
With `N[C@@H](CC(=O)N1CCn2c(nnc2C(F)(F)F)C1)Cc1[nH]nc2c(F)c(F)ccc12` the max response (CRL-7250) was -0.191%, the outcome (HEK293) was “inactive” and the max response (HaCat) was -2.51%. For the same compound, the max response (KB-3-1) was -3.58%, the max response (NIH3T3) was -1.97% and the Potency (HEK293T) was “inactive”.
For `CC(/C=C/C1(O)C(C)CC(O)CC1(C)C)OC1OC(CO)C(O)C(O)C1O` (configuration not stated), the max response (CRL-7250) was 1.42%, the outcome (HEK293) was “inactive” and the max response (HaCat) was -9.66%. For the same compound, the outcome (KB-3-1) was “inactive”, the outcome (NIH3T3) was “inactive” and the Potency (HEK293T) was “inactive”.
With `CCn1cc(C2=NOC(C(=O)Nc3c(C)n(C)n(-c4ccccc4)c3=O)C2)c(C)n1` (configuration not stated) the max response (CRL-7250) was 1.73%, the outcome (HEK293) was “inactive” and the max response (HaCat) was -4.53%. The outcome (KB-3-1) was “inactive”, the max response (NIH3T3) was 2.09% and the Potency (HEK293T) was “inactive”.
In the case of `CC1CCC23COC(=O)C2=CC(O)CC3C1(C)CCC1=CC(=O)OC1O` (configuration not stated), the outcome (CRL-7250) is reported as “inactive”, the outcome (HEK293) is reported as “inactive” and the max response (HaCat) is reported as -0.369%. The outcome (KB-3-1) was “inactive”, the outcome (NIH3T3) was “inactive” and the Potency (HEK293T) was “inactive”.
For `O=C1NC(Cc2ccc(O)cc2)C(=O)N2CCCC12` (configuration not stated), the max response (CRL-7250) was -11.1%, the outcome (HEK293) was “inactive” and the max response (HaCat) was -15.4%. The max response (KB-3-1) was 8.78%, the max response (NIH3T3) was -0.188% and the Potency (HEK293T) was “inactive”.
In the case of `CNC(=O)[C@H]1O[C@@H](n2cnc3c(NCc4ccc(N)c(I)c4)ncnc32)[C@H](O)[C@@H]1O`, the max response (CRL-7250) is reported as -3.43%, the outcome (HEK293) is reported as “inactive” and the max response (HaCat) is reported as -7.91%. The outcome (KB-3-1) was “inactive”, the max response (NIH3T3) was -0.967% and the outcome (HEK293T) was “inactive [at 9.27 µM]”.
With `C[C@@H]1O[C@@H](O[C@H]2[C@H](O[C@H]3[C@H](O[C@H]4CC[C@@]5(CO)C(CC[C@]6(C)C5CC=C5C7CC(C)(C)C[C@@H](O)[C@]7(C)CC[C@]56C)C4(C)C)O[C@H](C(=O)O)[C@@H](O)[C@@H]3O)OC[C@@H](O)[C@@H]2O)[C@H](O)[C@H](O)[C@H]1O` (some centres not stated) the outcome (CRL-7250) was “inactive”, the outcome (HEK293) was “inactive” and the max response (HaCat) was 4.17%. The max response (KB-3-1) was 5.01%, the max response (NIH3T3) was -0.118% and the outcome (HEK293T) was “inactive [at 9.27 µM]”.
With `COc1cc(/C=C/C(=O)OC2CC(OC(C)=O)C(OC(C)=O)C3C2CCC2C(=O)OC(c4ccoc4)CC23C)ccc1O[C@@H]1O[C@H](CO)[C@@H](O)[C@H](O)[C@H]1O` (some centres not stated) the max response (CRL-7250) was -8.1%, the outcome (HEK293) was “inactive” and the Potency (HaCat) was 6.11 µM (active). For the same compound, the max response (KB-3-1) was -0.283%, the max response (NIH3T3) was -18.6% and the Potency (HEK293T) was “inactive”.
